Compound activity (PubChem BioAssay)
AT treatment: potential ataxia-telangiectasia treatment. F2112 A-T fibroblasts, KAP-1 phosphorylation AlphaLISA; neocarzinostatin DNA damage 30 min before lysis. Potency, µM (series often up to 57.5 µM), without a hit: at the highest dose activation, actives largely listed as activators. 0.19% of 320,000 active. AID 485349; further: potency means the concentration at half of the fitted maximal effect; % of control where 0% means no effect; nearly all actives have a fitted effect of over 45% in size
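hTERT-immortalized A-T patient fibroblasts (F2112), 500 cells/well in OPTI-MEM, 1% FBS, got compounds for 60 min, then NCS for 30 min at 37C. Lysates were then assayed for phospho-KAP-1 by AlphaLISA (anti-pKAP1 donor, anti-KAP1 acceptor beads), 6 hr at 25C.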
hERG WT inh: KCNH2 (human, wildtype) channel inhibition. U2OS, BacMam KCNH2, thallium flux FluxOr; stronger effect = lower value. activity change, % at 1.84 µM. 0.37% of 340,000 active;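 active means maximum activity change below -70%; inconclusive means maximum activity change between -70% and -50%; inactive means maximum activity change above -50%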; further: on the % scale 0 is the no-effect control and ±100 the full control effect
Target sequence (Q12809 whole entry, looked up): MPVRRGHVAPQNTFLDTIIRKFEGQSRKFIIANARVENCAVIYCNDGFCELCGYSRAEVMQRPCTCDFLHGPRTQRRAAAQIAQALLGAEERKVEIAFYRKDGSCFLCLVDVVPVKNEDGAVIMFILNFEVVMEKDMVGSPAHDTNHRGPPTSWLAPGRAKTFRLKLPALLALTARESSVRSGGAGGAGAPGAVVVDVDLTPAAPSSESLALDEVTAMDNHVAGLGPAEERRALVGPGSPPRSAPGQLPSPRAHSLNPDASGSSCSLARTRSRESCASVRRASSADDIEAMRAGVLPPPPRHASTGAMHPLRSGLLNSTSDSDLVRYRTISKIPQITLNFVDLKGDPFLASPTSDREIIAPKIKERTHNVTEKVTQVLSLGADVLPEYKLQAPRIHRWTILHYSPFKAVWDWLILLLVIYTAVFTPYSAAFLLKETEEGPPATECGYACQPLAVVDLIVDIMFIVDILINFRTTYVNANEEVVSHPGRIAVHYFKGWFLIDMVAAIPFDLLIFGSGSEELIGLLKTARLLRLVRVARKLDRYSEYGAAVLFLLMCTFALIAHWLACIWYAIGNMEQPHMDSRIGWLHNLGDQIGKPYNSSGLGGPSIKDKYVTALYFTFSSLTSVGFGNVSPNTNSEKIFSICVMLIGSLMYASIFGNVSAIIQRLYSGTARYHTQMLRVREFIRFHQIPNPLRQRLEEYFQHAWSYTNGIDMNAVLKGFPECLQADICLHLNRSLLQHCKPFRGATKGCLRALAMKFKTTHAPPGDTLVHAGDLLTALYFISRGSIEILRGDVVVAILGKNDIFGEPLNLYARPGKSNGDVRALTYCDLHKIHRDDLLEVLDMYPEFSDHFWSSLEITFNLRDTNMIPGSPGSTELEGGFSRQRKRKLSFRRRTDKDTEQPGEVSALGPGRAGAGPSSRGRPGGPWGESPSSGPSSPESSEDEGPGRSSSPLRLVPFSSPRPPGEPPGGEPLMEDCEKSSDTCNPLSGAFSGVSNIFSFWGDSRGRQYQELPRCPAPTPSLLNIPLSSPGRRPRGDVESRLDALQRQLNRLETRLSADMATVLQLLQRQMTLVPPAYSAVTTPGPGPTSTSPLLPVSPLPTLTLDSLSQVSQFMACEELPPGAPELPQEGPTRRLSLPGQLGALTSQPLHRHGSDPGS
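U2OS cells were transduced with wild-type KCNH2 virus (2.03 x 10^8 / mL) for 4 h at room temperature, then cultured overnight at 37 C. Thallium flux was read with FluxOr dye. Rate constants were normalized to DMSO controls.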
KCNH2 3.1 inh: inhibitors of human KCNH2 3.1 potassium channel isoform; U2OS KCNH2 3.1, thallium flux FluxOr; stronger effect = lower value; activity change, % (tested at about 1.8 µM); 0.95% of 340,000 active; AID 720553;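 active means maximum activity change below -70%; inconclusive means maximum activity change from -70% to -50%; inactive means maximum activity change above -50%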;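 further: thallium influx rate constant from kinetic fluorescence after stimulation buffer; on the % scale 0 is the no-effect control and ±100 the full control effect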
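Normalized rate constant (relative to positive and negative DMSO controls) derived from a 2 min kinetic fluorescence read after stimulation; U2OS cells expressing the 3.1 isoform via virus at 1.77 x 10^8 /mL.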
ALOX12 inh: inhibitors of human 12S-lipoxygenase ALOX12. P18054. purified 12hLO, xylenol orange hydroperoxide absorbance. Potency, µM (doses to about 108 µM), without a hit: at the highest dose activity change, negative = inhibition, actives largely listed as inhibitors. 1.1% of 580,000 active. AID 1671190; further: potency means the concentration at half of the fitted maximal effect; on the % scale 0 is the no-effect control and ±100 the full control effect
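Purified human 12hLO at 150 nM in 25 mM Hepes, 0.01% Triton X-100, pH 7.0, preincubated 15 min at room temperature with compound. Reaction started with 40 uM arachidonic acid, 30 min at room temperature. Hydroperoxide measured by Fe-xylenol orange, 573/405 nm absorbance ratio.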
An asterisk follows results filed as active; ? = inconclusive; · = not tested or not shown; ! = a repeat was not active. This is a sample that favours compounds with a hit; in the whole collection about 1.8% have one here. Unless noted, the call rests on the fitted dose curve; in most records, active means well fitted curve in the direction sought with a large enough effect; inconclusive means small, poorly fitted or top-dose-only effect, or another doubt; inactive means no such curve, though single readings can be large; an effect the other way counts as inactive or inconclusive.

SMILES | AT treatment | hERG WT inh | KCNH2 3.1 inh | ALOX12 inh
O=C1C(Cl)=C(NCCc2ccccc2)C(=O)c2ccccc21 | · | -2.5 | -12.8 | 3.98µM*
O=C(C1=Cc2sc3c(c2CS1)CCCC3)N1CCC2(CC1)OCCO2 | · | · | · | 35.5µM*
CCSc1nc(-c2ccc(C)cc2)nc2c1COC(C)(C)C2 | · | · | · | 11.9%
Cn1c(=N)n(CC(=O)c2ccc(Cl)c(Cl)c2)c2ccccc21 | 28.2µM* | 7.5 | -22.1 | -3.0%
Cc1ccc(C(=O)NNC(=S)NC(=O)c2ccc(Cl)cc2)cc1 | 6.8% | -12.2 | -2.7 | ?
CS(=O)(=O)Nc1cccc(-c2cncnc2NCc2ccccc2)c1 | · | · | · | 39.8µM*
COc1ccc(Cn2nnnc2C(c2cccs2)N2CCN(c3ccc([N+](=O)[O-])cc3)CC2)cc1 (centres undefined) | -7.9% | ? | -98.9* | 1.4%
COC(=O)c1ccc(C2/C(=C(\O)c3ccc4c(c3)OCCO4)C(=O)C(=O)N2c2nnc(C)s2)cc1 (centres undefined) | 2.2% | -0.4 | -4.2 | ?
FC(F)(F)c1cccc(NC(=S)NC2CC2)c1 | · | · | · | -12.4%
COc1ccc(-n2nc(C3CCCN(C(=O)C4CC4)C3)[nH]c2=O)cc1 (centres undefined) | · | · | · | 17.8µM*
CN(C)c1cccc(C(=O)NNc2c(Cl)cc(Cl)cc2Cl)c1 | · | · | · | 5.01µM*
CNC(=S)N/N=C/c1cccc(OCc2ccccc2F)c1 | 4.6% | 13.8 | 0.7 | ?
CCc1ccc(S(=O)(=O)Nc2ccc3nc(N4CCN(CCC#N)CC4)cc(C(=O)O)c3c2)cc1 | · | · | · | 11.2µM*
COc1ccc(C(=O)N2CCC3(CC2)OC(=O)N(Cc2csc(C)n2)C3(C)c2ccccc2)cn1 (centres undefined) | · | · | · | 19.5%
CCc1ccc(CCC(=O)NNc2cccc(Cl)c2)cc1 | · | · | · | 15.8µM*
C=C1CCN(C(CC(C)C)C(=O)OC)S(=O)(=O)c2ccccc21 (centres undefined) | 8.1% | -1.6 | -4.0 | -0.2%
O=C(NCc1ccc(CN2CCCC2)cc1)C1CCCCC1 | · | · | · | -1.1%
Cc1ccc(C)c(OCCC(=O)N2CCN(S(=O)(=O)c3ccc([N+](=O)[O-])cc3)CC2)c1 | -13.7% | 15.6 | -139.3* | -2.5%
CCCn1nc(NC(=O)c2ccco2)c2cc3cc(C)ccc3nc21 | 22.4µM* | -13.3 | -32.1 | ?
COc1ccc(NC(=O)Cc2c(Cl)cccc2Cl)cc1OC | · | · | · | 0.8%
COc1ccc(N2CCN(c3ncnc4scc(-c5ccc(F)cc5)c34)CC2)cc1 | 3.4% | 0.9 | 9.4 | -5.6%
CSc1cccc(NC(=O)O[C@@H]2CC[C@]3(C)C(CC[C@@H](O)[C@H]3CC(=O)N3CC[C@H](NC(C)=O)C3)[C@]2(C)CO)c1 (some centres undefined) | · | · | · | 59.8%
COC(=O)c1ccc(CSc2ccc3nnc(-c4cccc(F)c4)n3n2)o1 | -7.8% | 0.5 | -12.9 | 28.2µM*
CC1=C(C(=O)Nc2ccc(F)c(F)c2)C(c2ccccc2F)NC(=S)N1 (centres undefined) | · | · | · | -46.2%
CCC(=O)Nc1cnc(-c2ccc(C)cc2)nc1 | · | · | · | 34.5%
SMILES | AT treatment | hERG WT inh | KCNH2 3.1 inh | ALOX12 inh
CCc1ccc2nc(N(CCN(C)C)C(=O)c3ccc4ncsc4c3)sc2c1 | 2.7% | 5.6 | -10.9 | 35.5µM*
COc1ccc(CNc2ccnc(-c3ccccc3OC)n2)c(OC)c1 | · | · | · | -15.6%
COc1ccc(CN2C(=O)c3cccnc3C2Nc2cc(Cl)ccc2OC)cc1 (centres undefined) | 13.7% | 2.7 | -9.3 | 12.6µM*
COC(=O)CC(c1ccc(OC)c(OC)c1)c1ccc(OC)c(OC)c1 | -0.8% | -211.9* | -5.2 | 0.0%
Cc1cc(N2C(=O)CC(N3CCN(c4ccc(C(=O)c5cccs5)cc4)CC3)C2=O)no1 (centres undefined) | 3.6% | 4.3 | -18.2 | 31.6µM*
CCOc1ccc(S(=O)(=O)Nc2ncn[nH]2)cc1 | 3.2% | -14.4 | 1.1 | ?
CNC(=O)N1CCC(N2C(=O)C3(CCCCC3)C2c2ccccc2)CC1 (centres undefined) | · | · | · | 26.8%
COCC(=O)Nc1cccc(NC(=O)C2CCC2)c1 | · | · | · | 18.2%
COc1ccc2c(c1)cc(C(=O)N[C@H](C(=O)N1CCC(C(=O)O)CC1)C(C)C)n2C | 7.08µM* | 8.9 | 13.4 | 7.2%
CCN(Cc1nnc(-c2ccc(Br)s2)o1)C1CC1 | · | · | · | 6.0%
Cc1sc(/N=C/c2ccc(Br)cc2)c(C#N)c1C | · | · | · | 17.8µM*
CC(CCN1CCC(CN2C(=O)C(=O)NC[C@@H]2Cc2ccccc2)CC1)c1ccccc1 (some centres undefined) | · | 2.1 | ? | 39.8µM*
